Assay outcomes deposited in PubChem by National Center for Advancing Translational Sciences (NCATS).
SMN2 splice up: enhancers of SMN2 splice variant expression; HEK293 SMN2-luciferase splicing reporter, luminescence, 30-36 h; Potency, µM (titrated, usually from 46.1 µM), inactives show at the top dose activity change, positive = activation, most hits filed as activators; 210,000 tested, 2.8% active; AID 1458; note: % of control where 0% means no effect; nearly all actives have a fitted effect of over 55% in size
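HEK293 cells carry an SMN2 […]–luciferase reporter in which exon 7 inclusion puts luciferase in frame. Cells were plated 10-12 h before compound addition, then incubated 30-36 h at 37C. ONE-Glo luminescence was read; sodium butyrate at 4.5 mM final served as control.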
ELG1 genotoxic: induces genotoxicity in HEK293T cells with luciferase-tagged ELG1 | 330,000 tested, 1.3% active | HEK293T ELG1-luciferase reporter, luminescence, 16 h | Potency, µM (titrated, usually from 46 µM), for the others: at the top dose activity change, positive = activation, most hits filed as activators; note: % of control where 0% means no effect; nearly all actives have a fitted effect of over 60% in size
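DMSO vehicle served as control against compound-treated ELG1-luciferase HEK293T cells; exposure lasted 16 hr at 37 °C and 5% CO2, followed by ONE-Glo luminescence detection after 30 min.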
Rab9 promoter act: activates the Rab9 promoter; Huh7 Rab9 promoter-luciferase reporter, luminescence, 24 h; Potency, µM (top dose mostly 9.22 µM), for inactives: at the highest dose activation, negative = inhibition, most hits filed as activators; 320,000 tested, 2.8% active; AID 485297; note: % of control where 0% means no effect; nearly all actives have a fitted effect of over 60% in size
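Steps: seed 1500 Huh7 Rab9-luc cells per well, rest 2 h at 37 °C; add compound in DMSO; incubate 24 h; add luciferase reagent, 10 min ambient; read luminescence.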
NPC1 promoter act: activators of NPC1 promoter; 320,000 tested, 2.4% active; Huh7 NPC1 promoter luciferase reporter, 24 h; Potency, µM (top dose mostly 9.22 µM), inactives show at the top dose activation, actives largely listed as activators; AID 485313; note: % of control where 0% means no effect; nearly all actives have a fitted effect of over 60% in size
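Readout is luciferase luminescence, reflecting NPC1 promoter activation in stably transfected Huh7 cells after 24 h compound exposure at 37 °C in reduced-serum medium with 10% FBS.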
uPA surface inh: blocks generation of uPA at the cell surface; cell surface uPA generation assay, qHTS; Potency, µM (titrated, usually from 38.3 µM), without a hit: at the top dose activity change, negative = inhibition, actives largely listed as inhibitors; 330,000 tested, 0.31% active; active = well fitted inhibition curve with a large enough effect; inconclusive = small, poorly fitted or top-dose-only effect; inactive = no such curve, though single readings can be large or run the other way; tested in mouse RAW 264.7 cells; note: % is set by controls: 0 for no effect and ±100 for the full control effect; nearly all actives have a fitted effect of over 55% in size
FLuc counter: inhibits or activates purified firefly luciferase, miR-21 counter-screen; 360,000 tested, 6.9% active; purified FLuc, Km substrates, luminescence inhibition; Potency, µM (top dose mostly 57.5 µM), without a hit: at the top dose activity change, negative = inhibition, actives largely listed as inhibitors; AID 588342;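 note: plate controls were vehicle for no effect and reference inhibitor for full effect; nearly all actives have a fitted effect of over 55% in size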
Target sequence (P08659 whole entry, looked up): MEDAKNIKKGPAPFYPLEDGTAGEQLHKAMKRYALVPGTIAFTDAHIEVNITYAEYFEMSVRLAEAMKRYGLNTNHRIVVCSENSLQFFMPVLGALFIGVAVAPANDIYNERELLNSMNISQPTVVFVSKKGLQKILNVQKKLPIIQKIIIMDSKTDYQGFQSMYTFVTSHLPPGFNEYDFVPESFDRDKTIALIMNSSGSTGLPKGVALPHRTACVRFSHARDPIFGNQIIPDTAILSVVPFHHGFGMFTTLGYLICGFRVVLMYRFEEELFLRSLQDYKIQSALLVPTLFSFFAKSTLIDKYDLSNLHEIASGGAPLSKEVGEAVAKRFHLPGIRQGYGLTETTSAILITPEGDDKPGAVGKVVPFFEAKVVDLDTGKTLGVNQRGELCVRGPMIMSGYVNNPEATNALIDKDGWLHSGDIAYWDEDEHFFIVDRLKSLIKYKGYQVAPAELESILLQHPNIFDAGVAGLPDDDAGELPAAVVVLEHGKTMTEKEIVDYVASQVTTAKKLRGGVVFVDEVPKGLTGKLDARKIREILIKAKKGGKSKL
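Purified P. pyralis luciferase, 10 nM final, with Km-level 10 uM D-luciferin and 10 uM ATP in 50 mM Tris acetate pH 7.5, 10 mM Mg acetate, 0.01% Tween-20, 0.05% BSA; 6-point qHTS titration about 60 µM downward; luminescence read.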
* = called active by the depositor; ? = inconclusive; . = no result given; [ ] = another dose, or the depositor's remark. Rows were chosen to be rich in hits. Some 7.3% of all compounds tested hit in one or more screens of this group. Unless noted, calls come from the whole dose curve; as a rule, active = well fitted curve in the direction sought with a large enough effect; inconclusive = small, poorly fitted or top-dose-only effect, or another doubt; inactive = no such curve, though single readings can be large; an effect the other way counts as inactive or inconclusive. Potency is the fitted concentration of half-maximal effect.

SMILES | SMN2 splice up | ELG1 genotoxic | Rab9 promoter act | NPC1 promoter act | uPA surface inh | FLuc counter
Cc1cc(NC(=O)C(C)C)ncc1NC(=O)c1ccco1 | . | -1% | 6% | -4% | . | 0%
CCN(CC)CC(C)(C)COC(=O)c1oc2ccccc2c1C | . | 3% | -2% | 1% | 7% | -16%
O=C1ON=C(c2cccc([N+](=O)[O-])c2)/C1=C/c1ccc(O)cc1 | -10% | ? | -8% | -2% | 1% | 17µM*
O=C(CN1C(=O)C2(SCC(=O)N2c2ccc(F)c(F)c2)c2ccccc21)Nc1cccc(Cl)c1 (stereo not given) | . | . | . | . | . | -4%
O=C(Nc1nc(-c2ccccc2)cs1)C1CCCO1 (stereo not given) | ? | ? | 26% | ? | -6% | 24µM*
CCC(=O)N1CCc2cc(S(=O)(=O)CCC(=O)N3CCN(c4ccccc4Cl)CC3)ccc21 | 0% | . | . | . | . | -3%
O=C(Nc1c(Cl)cccc1Cl)c1ccc(-c2ccccc2)cc1 | -6% | -1% | 8% | 21% | -3% | 2%
Cc1ccc(C(=O)Nc2ccc(Cl)cn2)cc1 | 7.9µM* | 2.3µM* | ? | 9% | ? | 1.3µM*
COc1ccc(Cl)cc1NC(=O)CSc1nc(=O)n(CCN(C)C)c2c1CCCC2 | . | -9% | 3% | -3% | -25% | 2%
N#Cc1c(NC(=O)CSC2=NCCS2)sc2c1CCCC2 | -24% | -5% | -1% | 1% | 1% | -18%
COc1cc([N+](=O)[O-])cc2sc(NC(C)=O)nc12 | . | 0% | 0% | 1% | 10µM* | 3%
Oc1c(C=NCc2ccccc2)sc2ccccc12 | 2% | ? | 2.8µM* | ? | -7% | 11µM*
COc1cccc2sc3ccc(C#CC4(O)CCCCC4)cc3c(=O)c12 | . | ? | 2.8µM* | 1.6µM* | ? | 2.1µM*
COC(=O)c1sccc1S(=O)(=O)N1CCN(c2ccccc2OC)CC1 | . | . | . | . | . | -2%
O=C(c1ccc2c(c1)N(Cc1ccccc1F)C(=O)c1ccccc1S2=O)N1CCCCC1 (stereo not given) | -27% | . | . | . | . | 0%
O=C(O)c1ccc(-c2nnc(-c3ccc([N+](=O)[O-])cc3)o2)cc1 | . | -1% | 4% | -1% | -4% | -8%
Cc1ccc2nc(Nc3nc(-c4ccccc4)cc(=O)[nH]3)nc(C)c2c1 | -21% | ? | -4% | -2% | -3% | -11%
CCOC(=O)c1c(NC(=O)c2cc(CC)on2)sc(C)c1C | 10% | . | . | . | . | 2%
C/C(=N\NC(=O)COc1ccc(C(C)(C)C)cc1)c1ccccc1 | -14% | 2% | -1% | -3% | -1% | 11µM*
O=C(c1ccco1)N1CCN(C(=O)c2ccc(-c3ccccc3Cl)o2)CC1 | . | 14% | 2.8µM* | ? | -14% | 9.5µM*
CCN(CC)c1ccc(/C=N/Nc2ccccc2)c(O)c1 | 5% | 8% | 15% | 11% | . | 21µM*
C/C(=N\Nc1ccccn1)c1ccc(C#N)cc1 | -5% | 1% | 4% | 1% | 2% | ?
CC(C)CCN(C(=O)c1csnn1)C(C(=O)NC1CCCC1)c1ccc(F)cc1 (stereo not given) | . | 1% | -3% | 7% | 9% | 19µM*
CC(=O)Nc1cc(-c2nc3ccccc3s2)ccc1C | 20% | . | . | . | . | 6.7µM*
C=CCN1C(=O)/C(=C\c2ccc(OC(=O)c3ccco3)c(OC)c2)SC1=S | -41% | 6% | 1% | -6% | -3% | 3%
SMILES | SMN2 splice up | ELG1 genotoxic | Rab9 promoter act | NPC1 promoter act | uPA surface inh | FLuc counter
CCc1nc2oc3ccc(C)cc3c(=O)c2cc1C(=O)OC | . | ? | 3.5µM* | 3.5µM* | 3% | 3µM*
Cc1ccc(C)c(N=Nc2ccc(O)c3ncccc23)c1 | -96% | ? | 8% | ? | ? | 11µM*
COc1cccc(-c2cc(C(=O)Nc3ccncc3)c3ccccc3n2)c1 | . | -13% | -2% | -1% | 1% | 17µM*
CCn1cc2nc(SCc3cccc(OC)c3)n(Cc3ccc(Cl)cc3)c(=O)c2n1 | -1% | . | . | . | . | -15%
O=C(NC(=S)NCc1ccc(-c2nc3ccccc3s2)cc1)c1ccco1 | . | 16µM* | 4µM* | 3.2µM* | 0% | 2.7µM*
Cc1ccc[n+](CC(=O)Nc2c(Cl)cc(Cl)cc2Cl)c1 | . | 11% | 24% | 11% | -1% | 19µM*
CCC(CC)c1nnc(NC(=O)C2CCCO2)s1 (stereo not given) | 0% | -9% | 0% | 0% | 3% | 3%
COc1ccc(NC(=O)CN2CCC(C)CC2)c([N+](=O)[O-])c1 | -1% | 16µM* | 5% | 13% | -9% | ?
CCOC(=O)c1csc(NC(=O)c2cc(=O)c3ccccc3o2)n1 | 23% | 10% | ? | 16% | -12% | 15µM*
CC(C)(C)SCCNC(=O)COc1ccccc1 | 7% | 7% | -4% | -3% | -13% | -7%
O=C(CN1CCCCC1CO)c1ccc(OC(F)F)cc1 (stereo not given) | -12% | 0% | 2% | -14% | ? | 1%
Cc1ccc2nc(NC(=O)c3cccc(-c4cc5ccccc5oc4=O)c3)sc2c1 | 0% | ? | ? | ? | 8% | 21µM*
COC(=O)CCN(C(=O)C1CCN(S(=O)(=O)c2c(C)noc2/C=C/c2ccccc2F)CC1)c1ccccc1 | . | . | . | . | . | -7%
Cc1cccc(C(=O)Nc2ccc(N3CCN(S(C)(=O)=O)CC3)cc2)c1 | ? | 14% | 4µM* | 4.5µM* | 7% | ?
COc1ccccc1CNC(=O)c1ccc(OCc2c(C)noc2C)c(OC)c1 | -11% | . | . | . | -5% | 3%
O=C1Nc2cccnc2Sc2ccccc21 | -5% | -2% | -7% | -3% | 6% | 5%
O=C(NCCc1ccccc1)C(=O)Nc1ccc2c(c1)OCCO2 | 20% | ? | 26% | 30% | -2% | -6%
COc1cc2ccc(=O)oc2c(O)c1O | ? | . | . | . | -16% | .
N/C(=N\N=C\c1cccc([N+](=O)[O-])c1)c1nonc1N | . | ? | ? | ? | 3% | ?
O=S(=O)(Nc1cccc(-c2cn3ccsc3n2)c1)c1ccc(F)cc1 | -24% | ? | 6% | -2% | -5% | ?
Nn1c(COc2ccc(Cl)cc2)nc2ccccc2c1=O | 14µM* | ? | ? | ? | -4% | ?
O=C(c1cc(-c2ccc(O)cc2)on1)N1CCCCCC1 | . | ? | 2.5µM* | 1.3µM* | -6% | 13µM*
CC(=O)Nc1cccc(OCC(=O)NCCC2=CCCCC2)c1 | 7% | 13% | ? | 18% | 0% | -19%
O=C(Nc1nc(-c2ccc(-c3ccccc3)cc2)cs1)C1CCCO1 (stereo not given) | -27% | 5% | 0% | 7% | 6% | 8.5µM*
COc1ccc(C(=O)NCC(=O)N/N=C/C(C)=C/c2ccccc2)cc1OC | -1% | -1% | 0% | -7% | 3% | 17µM*
Fc1ccc(NC(=S)NN=Cc2ccccc2Cl)cc1 | . | . | . | . | -5% | .
CCc1ccc(NC(=O)CCc2c(C)nc3nc(-c4cc(OC)cc(OC)c4)nn3c2C)cc1 | 3% | . | . | . | . | -8%
